Test results published in PubChem BioAssay (EPA / NIEHS).
Where “and” joins values, the source holds several entries; their conditions need not be identical. Equal values may be shown once. Where a structure was tested more than once in an assay, its records may differ in their call. Calls of active or inactive are those of the source. How the source made its calls: active means hit-call score of the fitted dose curve at least 0.9, where 1 is the maximum; inactive means score below 0.9.

How the values were obtained:
[1] = target: Bile acid receptor (Homo sapiens) (UniProt Q96RI1); test: ATG_IR1_CIS: Attagene CIS-FACTORIAL HepG2 Assay for human Nuclear Receptor Subfamily 1 Group H Member 4 (NR1H4), IR1 submotif (AID 2282946); settings: IR1 reporter transcription, actives raise or lower the signal
Chain of Bile acid receptor (Homo sapiens) (Q96RI1 whole entry, looked up, the tested form may be a part): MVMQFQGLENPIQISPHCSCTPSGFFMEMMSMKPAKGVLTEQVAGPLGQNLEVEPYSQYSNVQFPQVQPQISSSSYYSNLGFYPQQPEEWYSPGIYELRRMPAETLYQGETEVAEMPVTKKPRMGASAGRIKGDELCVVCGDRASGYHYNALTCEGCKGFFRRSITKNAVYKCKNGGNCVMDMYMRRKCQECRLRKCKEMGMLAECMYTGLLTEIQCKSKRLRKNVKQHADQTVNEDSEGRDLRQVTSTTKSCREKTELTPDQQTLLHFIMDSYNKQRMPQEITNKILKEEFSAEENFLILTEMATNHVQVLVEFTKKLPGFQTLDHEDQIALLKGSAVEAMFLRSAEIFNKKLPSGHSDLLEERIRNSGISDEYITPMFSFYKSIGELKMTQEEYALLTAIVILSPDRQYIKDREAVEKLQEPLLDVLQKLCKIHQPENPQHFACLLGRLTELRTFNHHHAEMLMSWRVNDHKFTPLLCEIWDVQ
In short: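 Cells (human HepG2) carry transiently transfected cis-promoter reporter transcription units. Compounds are incubated 24 h, total RNA is reverse-transcribed and amplified, and labelled fragments are resolved by capillary electrophoresis. Curves use DMSO as baseline.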

[2] = ATG_GRE_CIS: Attagene CIS-FACTORIAL HepG2 Assay for human Glucocorticoid Response Elements (GRE) (AID 2282947); settings: HepG2 GRE cis-reporter, Attagene multiplex mRNA; actives raise or lower the signal
In short: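 Assay uses human hepatoma HepG2 cells transfected with cis-promoter reporter units, exposed 24 h. mRNA from reporters detected by RT-PCR plus capillary electrophoresis; DMSO serves as negative control and baseline.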

[3] = ATG_ISRE_CIS: Attagene CIS-FACTORIAL HepG2 Assay for human Interferon Regulatory Factor 1 (IRF1) binding to an Interferon-Stimulated Response Element (ISRE) (AID 2282948); settings: HepG2 ISRE cis-reporter (Attagene), mRNA transcription readout; actives raise or lower the signal
In short: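 HepG2 cells transiently transfected with multiplexed cis-promoter reporter units; after 24 h compound exposure, reporter mRNA quantified by RT-PCR, FAM labelling, HpaI digestion and capillary electrophoresis. Bidirectional fit versus DMSO baseline.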

[4] = ATG_M_32_CIS: Attagene CIS-FACTORIAL HepG2 Assay for M32 Transcription Factor (Internal Marker) (AID 2282949); settings: HepG2 Attagene cis-factorial M32 reporter, mRNA; actives raise or lower the signal;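 further: background control marker of the multiplexed CIS panel rather than a real target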
In short: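 Following 24 h chemical exposure of HepG2 cells transiently expressing cis-promoter reporter constructs, reporter transcript levels were determined by RT-PCR with fluorescent labelling and capillary electrophoresis, then fitted bidirectionally against DMSO.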

[5] = ATG_M_06_CIS: Attagene CIS-FACTORIAL HepG2 Assay for M06 Transcription Factor (Internal Marker) (AID 2282950); settings: HepG2 Attagene CIS-FACTORIAL M06 internal marker reporter; actives raise or lower the signal
In short: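 Terse: HepG2, transient MRTU transfection (FuGene 6), 24 h dosing; total RNA, oligo(dT) RT, PCR, FAM label, HpaI cut, capillary electrophoresis; bidirectional fit vs DMSO baseline; background-control endpoint.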

[6] = target: Hypoxia-inducible factor 1-alpha (Homo sapiens) (UniProt Q16665); test: ATG_HIF1a_CIS: Attagene CIS-FACTORIAL HepG2 Assay for human Hypoxia Inducible Factor 1 (HIF1A) (AID 2282951); settings: HepG2 Attagene cis-factorial HIF1a reporter transcription; actives raise or lower the signal
Chain of Hypoxia-inducible factor 1-alpha (Homo sapiens) (Q16665 whole entry, looked up): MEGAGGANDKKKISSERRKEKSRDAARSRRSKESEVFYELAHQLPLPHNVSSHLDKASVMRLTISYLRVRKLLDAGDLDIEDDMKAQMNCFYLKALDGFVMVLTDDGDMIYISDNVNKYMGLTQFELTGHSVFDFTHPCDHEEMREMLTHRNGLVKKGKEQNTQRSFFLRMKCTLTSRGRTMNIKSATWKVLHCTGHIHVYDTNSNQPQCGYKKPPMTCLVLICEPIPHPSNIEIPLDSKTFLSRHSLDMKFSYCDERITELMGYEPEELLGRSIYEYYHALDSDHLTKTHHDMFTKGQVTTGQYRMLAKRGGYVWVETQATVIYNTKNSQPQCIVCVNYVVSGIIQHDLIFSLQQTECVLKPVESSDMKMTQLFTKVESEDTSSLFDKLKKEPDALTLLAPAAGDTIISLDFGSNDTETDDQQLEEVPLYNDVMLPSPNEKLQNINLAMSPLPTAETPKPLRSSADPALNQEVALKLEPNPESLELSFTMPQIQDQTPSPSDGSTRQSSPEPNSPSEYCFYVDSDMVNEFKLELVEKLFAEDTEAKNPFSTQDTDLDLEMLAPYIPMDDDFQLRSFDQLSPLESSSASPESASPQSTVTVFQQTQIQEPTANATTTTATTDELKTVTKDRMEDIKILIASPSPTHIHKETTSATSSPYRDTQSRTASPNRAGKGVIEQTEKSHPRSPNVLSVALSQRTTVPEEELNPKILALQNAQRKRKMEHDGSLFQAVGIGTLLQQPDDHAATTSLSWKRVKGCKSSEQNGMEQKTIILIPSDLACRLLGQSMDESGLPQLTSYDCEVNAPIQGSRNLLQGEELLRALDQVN
In short: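 HepG2 cells transiently transfected with multiplexed cis-promoter reporter units; reporter mRNA read 24 h after dosing by RT-PCR, 6-FAM primer-extension labelling, HpaI digestion and capillary electrophoresis. Bidirectional fit versus DMSO baseline.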

[7] = target: Hepatocyte nuclear factor 6 (Homo sapiens) (UniProt Q9UBC0); test: ATG_HNF6_CIS: Attagene CIS-FACTORIAL HepG2 Assay for human Hepatocyte Nuclear Factor 6 (HNF6) (AID 2282952); settings: HepG2 Attagene cis-factorial HNF6 reporter transcription; actives raise or lower the signal
Chain of Hepatocyte nuclear factor 6 (Homo sapiens) (Q9UBC0 whole entry, looked up): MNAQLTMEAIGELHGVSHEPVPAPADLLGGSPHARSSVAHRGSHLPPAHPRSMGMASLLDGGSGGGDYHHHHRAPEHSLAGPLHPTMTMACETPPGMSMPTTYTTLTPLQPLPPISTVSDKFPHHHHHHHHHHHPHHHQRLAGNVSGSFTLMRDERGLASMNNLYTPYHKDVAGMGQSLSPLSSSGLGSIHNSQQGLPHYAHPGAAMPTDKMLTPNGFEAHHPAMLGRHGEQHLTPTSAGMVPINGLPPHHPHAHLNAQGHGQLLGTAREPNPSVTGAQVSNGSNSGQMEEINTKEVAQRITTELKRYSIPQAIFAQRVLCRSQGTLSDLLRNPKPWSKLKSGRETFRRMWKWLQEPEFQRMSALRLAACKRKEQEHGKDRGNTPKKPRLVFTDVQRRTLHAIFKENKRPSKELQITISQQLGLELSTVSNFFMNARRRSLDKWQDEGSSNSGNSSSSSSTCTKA
In short: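 HepG2 cells transiently transfected with cis-element-driven multiple reporter transcription units, dosed 24 h; reporter mRNA quantified by RT-PCR, FAM primer extension, HpaI digestion and capillary electrophoresis; bidirectional fit versus DMSO baseline.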

[8] = target: Heat shock factor protein 1 (Homo sapiens) (UniProt Q00613); test: ATG_HSE_CIS: Attagene CIS-FACTORIAL HepG2 Assay for human Heat Shock Transcription Factor 1 (HSE) (AID 2282953); settings: HepG2 HSE cis-reporter, Attagene RNA transcription; actives raise or lower the signal
Chain of Heat shock factor protein 1 (Homo sapiens) (Q00613 whole entry, looked up, the tested form may be a part): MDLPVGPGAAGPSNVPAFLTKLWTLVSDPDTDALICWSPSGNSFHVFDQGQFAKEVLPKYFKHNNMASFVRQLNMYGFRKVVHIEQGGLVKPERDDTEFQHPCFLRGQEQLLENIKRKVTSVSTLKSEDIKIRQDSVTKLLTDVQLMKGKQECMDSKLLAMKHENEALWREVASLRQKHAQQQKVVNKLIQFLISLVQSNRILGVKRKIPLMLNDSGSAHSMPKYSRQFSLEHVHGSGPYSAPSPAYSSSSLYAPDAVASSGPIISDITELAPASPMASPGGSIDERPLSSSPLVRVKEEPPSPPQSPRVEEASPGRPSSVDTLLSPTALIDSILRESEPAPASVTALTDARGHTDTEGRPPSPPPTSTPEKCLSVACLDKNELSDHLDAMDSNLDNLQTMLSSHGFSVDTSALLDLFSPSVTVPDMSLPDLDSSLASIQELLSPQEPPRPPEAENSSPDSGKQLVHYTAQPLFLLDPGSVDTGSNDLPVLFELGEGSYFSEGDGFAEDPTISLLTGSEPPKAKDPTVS
In short: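 Read-out: fluorescence of reporter-specific RT-PCR fragments separated by capillary electrophoresis. HepG2 carrying transfected cis-element reporter units; 24 h dosing; activity fitted in both directions relative to DMSO baseline.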

[9] = target: Paired box protein Pax-6 (Homo sapiens) (UniProt P26367); test: ATG_Pax6_CIS: Attagene CIS-FACTORIAL HepG2 Assay for human Paired Box 6 (PAX6) (AID 2282956); settings: HepG2 CIS-FACTORIAL PAX6 reporter transcription, RNA readout; actives raise or lower the signal
Chain of Paired box protein Pax-6 (Homo sapiens) (P26367 whole entry, looked up): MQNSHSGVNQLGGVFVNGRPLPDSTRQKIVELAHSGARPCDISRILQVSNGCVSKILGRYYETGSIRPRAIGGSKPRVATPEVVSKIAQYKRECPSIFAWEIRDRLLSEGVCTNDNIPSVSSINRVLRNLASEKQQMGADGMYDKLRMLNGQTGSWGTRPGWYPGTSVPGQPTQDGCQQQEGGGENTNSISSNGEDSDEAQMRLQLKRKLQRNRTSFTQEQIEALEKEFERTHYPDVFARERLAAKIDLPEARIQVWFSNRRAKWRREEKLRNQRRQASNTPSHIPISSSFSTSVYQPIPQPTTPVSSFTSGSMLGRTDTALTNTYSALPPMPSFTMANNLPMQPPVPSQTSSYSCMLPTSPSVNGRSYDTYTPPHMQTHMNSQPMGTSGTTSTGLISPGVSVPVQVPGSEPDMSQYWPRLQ
In short: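 HepG2 cells transiently transfected with multiplexed cis-promoter reporter units (endogenous TF activity) were dosed for 24 h. Reporter mRNA was quantified by RT-PCR, 6-FAM labeling, HpaI digestion and capillary electrophoresis; bidirectional fitting versus DMSO baseline.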

[10] = ATG_PXRE_CIS: Attagene CIS-FACTORIAL HepG2 Assay for human Pregnane X Receptor Element (PXRE) (AID 2282957); settings: HepG2 Attagene CIS-FACTORIAL PXRE reporter, mRNA; actives raise or lower the signal
In short: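 HepG2 cells transiently transfected with cis-regulated multiple reporter transcription units; endogenous factor activity measured as reporter mRNA 24 h after dosing. RT-PCR, fluorescent primer extension, HpaI digestion, capillary electrophoresis; bidirectional fit versus DMSO baseline.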

[11] = ATG_PPRE_CIS: Attagene CIS-FACTORIAL HepG2 Assay for human Peroxisome Proliferator-activated Response Element (PPRE) (AID 2282958); settings: HepG2 PPRE cis-element reporter, Attagene transcription factor profiling; actives raise or lower the signal
In short: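 HepG2 cells transiently transfected with multiplexed cis-element reporter units measure endogenous transcription factor activity. After 24 h compound exposure, reporter mRNA is quantified by RT-PCR, 6-FAM labeling, HpaI digestion and capillary electrophoresis; bidirectional fits are made against DMSO baseline.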

[12] = ATG_RORE_CIS: Attagene CIS-FACTORIAL HepG2 Assay for human RAR-related Orphan Receptor Element (RORE) (AID 2282959); settings: HepG2 Attagene cis-factorial RORE reporter, mRNA; actives raise or lower the signal
In short: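 HepG2 cells transiently transfected with multiple cis-element reporter transcription units, exposed to chemical for 24 h. Reporter mRNA quantified by RT-PCR, 6-FAM primer-extension labeling, HpaI digestion and capillary electrophoresis; bidirectional fit versus DMSO baseline.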

[13] = ATG_Sox_CIS: Attagene CIS-FACTORIAL HepG2 Assay for human SRY-box transcription factor (SOX) (AID 2282960); settings: HepG2 Attagene cis-factorial SOX reporter, mRNA; actives raise or lower the signal
In short: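 HepG2 cells transiently transfected with cis-element-driven multiple reporter transcription units, dosed 24 h; reporter mRNA measured by RT-PCR, FAM labelling, HpaI digestion and capillary electrophoresis. Bidirectional fit versus DMSO baseline.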

[14] = target: Transcription factor Sp1 (Homo sapiens) (UniProt P08047); test: ATG_Sp1_CIS: Attagene CIS-FACTORIAL HepG2 Assay for human Specificity Protein 1 (Sp1) (AID 2282961); settings: HepG2 Sp1 cis-reporter transcription, actives raise or lower the signal
Chain of Transcription factor Sp1 (Homo sapiens) (P08047 whole entry, looked up): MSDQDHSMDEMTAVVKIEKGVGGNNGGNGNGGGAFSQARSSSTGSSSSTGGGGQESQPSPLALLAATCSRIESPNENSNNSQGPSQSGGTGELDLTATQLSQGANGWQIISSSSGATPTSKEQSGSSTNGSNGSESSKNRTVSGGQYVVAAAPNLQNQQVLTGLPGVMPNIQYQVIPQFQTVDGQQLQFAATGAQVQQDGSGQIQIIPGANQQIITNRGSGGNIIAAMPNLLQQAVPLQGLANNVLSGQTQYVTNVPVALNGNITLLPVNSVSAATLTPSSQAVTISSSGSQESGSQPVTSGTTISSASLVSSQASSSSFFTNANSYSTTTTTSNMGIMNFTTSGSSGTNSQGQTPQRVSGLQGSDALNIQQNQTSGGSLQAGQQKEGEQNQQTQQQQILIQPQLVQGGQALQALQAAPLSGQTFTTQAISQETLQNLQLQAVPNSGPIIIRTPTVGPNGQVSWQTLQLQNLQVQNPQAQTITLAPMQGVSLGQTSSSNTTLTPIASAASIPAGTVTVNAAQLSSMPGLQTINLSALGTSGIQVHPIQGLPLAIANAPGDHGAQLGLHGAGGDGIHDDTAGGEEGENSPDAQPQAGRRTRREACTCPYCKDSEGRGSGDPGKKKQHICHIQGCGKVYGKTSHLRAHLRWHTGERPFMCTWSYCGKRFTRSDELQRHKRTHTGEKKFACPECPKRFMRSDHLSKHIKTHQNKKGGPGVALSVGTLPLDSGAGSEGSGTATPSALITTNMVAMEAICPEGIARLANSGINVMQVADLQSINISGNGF
In short: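 HepG2 cells transiently transfected with multiple reporter transcription units driven by cis-regulatory elements; Sp1-responsive reporter mRNA measured 24 h after dosing by RT-PCR and capillary electrophoresis fluorescence, fitted bidirectionally against DMSO baseline.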

[15] = ATG_SREBP_CIS: Attagene CIS-FACTORIAL HepG2 Assay for human Sterol Regulatory Element Binding (SREBP) (AID 2282962); settings: HepG2 Attagene cis-factorial SREBP reporter, mRNA; actives raise or lower the signal
In short: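 HepG2 cells transiently transfected with multiplexed cis-element reporter units report endogenous transcription factor activity. After 24 h of chemical exposure, reporter mRNA was quantified by RT-PCR, 6-FAM labelling, HpaI digestion and capillary electrophoresis; bidirectional fits used DMSO as baseline.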

[16] = target: Signal transducer and activator of transcription 3 (Homo sapiens) (UniProt P40763); test: ATG_STAT3_CIS: Attagene CIS-FACTORIAL HepG2 Assay for human Signal Transducer and Activator of Transcription 3 (STAT3) (AID 2282963); settings: HepG2, Attagene cis-factorial STAT3 reporter transcription; actives raise or lower the signal
Chain of Signal transducer and activator of transcription 3 (Homo sapiens) (P40763 whole entry, looked up): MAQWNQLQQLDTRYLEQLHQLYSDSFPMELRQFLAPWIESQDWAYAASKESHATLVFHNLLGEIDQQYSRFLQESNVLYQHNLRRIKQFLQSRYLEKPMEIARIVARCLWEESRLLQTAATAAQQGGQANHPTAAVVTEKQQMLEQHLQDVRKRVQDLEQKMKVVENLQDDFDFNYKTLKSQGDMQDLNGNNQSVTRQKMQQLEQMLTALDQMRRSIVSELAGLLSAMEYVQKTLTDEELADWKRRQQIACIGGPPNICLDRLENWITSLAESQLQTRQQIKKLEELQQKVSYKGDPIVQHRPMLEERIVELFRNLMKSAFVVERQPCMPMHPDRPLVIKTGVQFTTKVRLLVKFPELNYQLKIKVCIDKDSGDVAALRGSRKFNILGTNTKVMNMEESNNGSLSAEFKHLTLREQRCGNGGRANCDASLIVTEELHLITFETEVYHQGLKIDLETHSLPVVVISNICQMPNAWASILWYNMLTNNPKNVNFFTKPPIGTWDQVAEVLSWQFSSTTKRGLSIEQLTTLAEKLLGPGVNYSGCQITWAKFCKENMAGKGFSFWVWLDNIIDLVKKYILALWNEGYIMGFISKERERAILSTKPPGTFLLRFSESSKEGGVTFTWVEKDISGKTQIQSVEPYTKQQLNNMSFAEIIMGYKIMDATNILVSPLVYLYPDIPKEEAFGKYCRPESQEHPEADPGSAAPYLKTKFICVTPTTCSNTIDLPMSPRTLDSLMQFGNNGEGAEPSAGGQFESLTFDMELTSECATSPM
In short: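 After a 24 h compound incubation, total RNA from MRTU-transfected HepG2 cells was converted to cDNA and reporter sequences PCR-amplified, labelled and profiled by capillary electrophoresis. Gain and loss of signal were referenced to DMSO.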

[17] = ATG_TA_CIS: Attagene CIS-FACTORIAL HepG2 Assay for human TA Basal Promoter (AID 2282964); settings: HepG2 Attagene CIS-factorial TA basal promoter reporter; actives raise or lower the signal
In short: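 Transfected HepG2, 24 h compound exposure; RNA → RT-PCR → FAM primer extension → HpaI cut → CE fluorescence. Gain/loss-of-signal fitted against DMSO negative control. Background-control readout.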

[18] = ATG_TCF_b_cat_CIS: Attagene CIS-FACTORIAL HepG2 Assay for human T-Cell-Factor with beta-catenin (TCF/b-cat) (AID 2282965); settings: HepG2 TCF/beta-catenin cis-reporter transcription, actives raise or lower the signal
In short: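 Measured: reporter mRNA in HepG2 transiently transfected with cis-promoter reporter units, 24 h after chemical addition. Fitting was bidirectional, DMSO as negative control.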

[19] = ATG_MRE_CIS: Attagene CIS-FACTORIAL HepG2 Assay for human Metal Responsive Element (MRE) (AID 2282954); settings: HepG2 MRE cis-reporter transcription, Attagene multiplex; actives raise or lower the signal
In short: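 After a 24 h chemical exposure, transiently transfected HepG2 cells yield RNA whose reporter sequences are amplified, FAM-labelled and sized by capillary electrophoresis. Curves are fitted bidirectionally relative to DMSO.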

[20] = ATG_PBREM_CIS: Attagene CIS-FACTORIAL HepG2 Assay for human Phenobarbital-responsive Enhancer Module (PBREM) (AID 2282955); settings: HepG2 PBREM cis-reporter, Attagene multiplexed transcription; actives raise or lower the signal
In short: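 HepG2 cells transiently transfected with multiple cis-regulated reporter transcription units; endogenous factor activity at the PBREM element measured as reporter mRNA 24 h after dosing, via RT-PCR and capillary electrophoresis of fluorescent fragments; bidirectional fitting versus DMSO.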

Measured: AC50

CC[C@H](NC(=O)c1cc(F)ccc1NS(=O)(=O)c1cccc2cccnc12)c1ccccc1
active: [10] 14.4 nM | [15] 27.1 µM
not listed: [19] | [20]
inactive: all other assays above

c1ccc2ccccc2c1
inactive: [1] | [3] | [4] | [5] | [6] | [7] | [8] | [19] | [9] | [10] | [11] | [12] | [13] | [14] | [15] | [16] | [17]
active: [7] 100 µM

CC(=O)N1CCN(c2ccc(OC[C@H]3CO[C@](Cn4ccnc4)(c4ccc(Cl)cc4Cl)O3)cc2)CC1
inactive: [2] | [4] | [5] | [7] | [20] | [11] | [13] | [16]
active: [1] 48.5 µM | [3] 15.1 µM | [8] 55.6 µM | [19] 33.9 µM | [9] 10 µM | [10] 942 nM | [12] 1.58 µM | [14] 49.9 µM | [15] 5.24 µM | [17] 4.84 µM

CCCCCCCCCCCO
not listed: [2] | [8] | [12]
inactive: all other assays above

CCCCCc1ccc(N)cc1
active: [6] 2.57 µM | [10] 72.9 µM and 27.4 µM and 21.2 µM
inactive: [3] | [4] | [5] | [6] | [7] | [8] | [20] | [9] | [10] | [11] | [13] | [14] | [15] | [16] | [17]

O=C(OCCCCCCOC(=O)c1ccccc1)c1ccccc1
not listed: [11] | [12] | [19]
inactive: all other assays above

OC12N=C(c3ccccc3)SC1Cc1cc(Cl)ccc12 (configuration not stated)
active: [10] 4270 nM | [11] 0.0507 µM
not listed: [12] | [19] | [20]
inactive: all other assays above
